CHRM4 agonist = CHRM4 agonism in calcium assay; P08173; CHO-K1 hM4/Gqi5, Fluo-8 calcium fluorescence; vehicle 0%, full acetylcholine response 100%; activation, % at 3 µM; 360,000 tested, 0.14% active; AID 624127;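 active = activation above the run mean over all test wells plus 3 SD, cut at about 32% in these data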;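 also: peak over basal fluorescence ratio per well then scaled between controls; 0% = DMSO wells and 100% = acetylcholine at EC100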
Target sequence (P08173 whole entry, looked up): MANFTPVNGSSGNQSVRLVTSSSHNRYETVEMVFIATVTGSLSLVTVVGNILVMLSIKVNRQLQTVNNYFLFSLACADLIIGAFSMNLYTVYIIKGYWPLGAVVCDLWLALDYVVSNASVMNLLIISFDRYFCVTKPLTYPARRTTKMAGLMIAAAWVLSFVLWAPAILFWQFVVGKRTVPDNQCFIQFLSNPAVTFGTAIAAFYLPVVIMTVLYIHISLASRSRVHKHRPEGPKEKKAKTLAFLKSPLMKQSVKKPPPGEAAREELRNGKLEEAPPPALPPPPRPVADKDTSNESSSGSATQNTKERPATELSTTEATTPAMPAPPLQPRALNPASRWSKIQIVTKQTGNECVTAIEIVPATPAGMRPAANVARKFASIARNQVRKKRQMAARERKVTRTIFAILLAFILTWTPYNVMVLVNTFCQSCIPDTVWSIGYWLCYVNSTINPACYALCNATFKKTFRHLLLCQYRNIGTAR
M4 PAM = CHRM4 positive allosteric modulation | activation, % at 3 µM | 360,000 tested, 0.4% active | AID 624126 | CHO-K1 hM4/Gqi5, Fluo-8 calcium fluorescence, ACh EC20; 0% = ACh EC20, 100% = maximal ACh;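 active = activation above its plate's cutoff, the mean activation of sample wells plus 3 SD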
CHO-K1 Ca antag = counter-screen for M1 antagonists: effect in parental CHO-K1 cells; ATP-induced calcium, Fluo-8 fluorescence; inhibition, % at 3 µM; 360,000 tested, 0.6% active; AID 602250;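 active = inhibition above a per-plate cutoff, the plate's mean sample inhibition plus 3 SD, cut at about 24% in these data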;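 also: 0% = DMSO plus EC80 ATP and 100% = DMSO alone without ATP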
CHRM4 antagonist = CHRM4 antagonism in calcium assay; 360,000 tested, 0.73% active; CHO-hM4 cells, ACh EC80, Fluo-8 calcium fluorescence; inhibition, % at 3 µM;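 active = inhibition above its plate's cutoff, the mean inhibition of sample wells plus 3 SD, cut at about 27% in these data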;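 also: 0% = acetylcholine EC80 with DMSO and 100% = DMSO without agonist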
M1 ag parental = M1 agonist counterscreen hit in parental CHO-K1 cells; Fluo-8 calcium fluorescence; scaled to maximal ATP response, vehicle zero; activation, % at 3 µM; 360,000 tested, 0.48% active; in the data active = activation above about 15%;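 also: untransfected CHO-K1 host cells lacking M1 receptor as counterscreen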
CHO-K1 Ca PAM = nonselective activator or artifact in parental CHO-K1 calcium assay; ATP EC20, Fluo-8 calcium fluorescence; 0% at ATP EC20, 100% at ATP max; activation, % at 3 µM; 360,000 tested, 0.02% active; AID 602247;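 active = activation above the run cutoff, the mean activation of all test compounds plus 3 SD, cut at about 40% in these data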;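 also: peak over basal fluorescence ratio in a 140 s read after ATP addition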
The depositor's hits bear a star; x = no result shown; + = active, no number. This is a sample that favours compounds with a hit; in the whole collection about 2% have one here.

SMILES | CHRM4 agonist | M4 PAM | CHO-K1 Ca antag | CHRM4 antagonist | M1 ag parental | CHO-K1 Ca PAM
COc1ccc(Cn2c(=O)[nH]c3cc(OC)c(OC)cc3c2=O)cc1 | 20 | -7 | -4 | 4 | 6 | 4
O=C(Nc1ccc(F)cc1)C(NC1CCCCC1)c1ccccc1 (stereo not drawn) | 1 | -22 | 5 | 16 | 0 | -15
COc1cc(N2C(=O)c3ccccc3C2=O)c(Cl)cc1C(=O)OCC(=O)NCc1ccco1 | 0 | 3 | 28* | 3 | 0 | -9
Cc1oc2ccc(OCc3c(F)cccc3Cl)cc2c1C(=O)O | 1 | 9 | -4 | 8 | 0 | 7
Cc1ccc(S(=O)(=O)N2C[C@H]3C(=O)C[C@@H](c4ccccc4F)N(S(=O)(=O)c4ccc(C)cc4)[C@H]3C[C@H]2c2ccccc2)cc1 | 2 | -3 | 31* | 0 | 0 | -9
Cc1ccc(NC(=O)Nc2ccc(Cl)cn2)cc1 | 0 | -2 | -5 | -5 | 2 | 12
COc1ccccc1CN1CCC(CNS(=O)(=O)c2cc(-c3onc(C)c3C)ccc2OC)CC1 | 2 | -23 | 11 | 42* | 1 | -7
O=C(Nc1ccc(Cl)cc1)c1cc2c(cc1O)[nH]c1ccccc12 | 18 | -13 | 29* | 6 | 16* | -15
CC(=O)Nc1nc2c(s1)C(=O)NCCC2 | 0 | 10 | -14 | -3 | 1 | 15
Cc1ccc(C)c(N2CCN(C(=O)c3cn(C)c4ccc(S(=O)(=O)N(C)C)cc4c3=O)CC2)c1 | 1 | -15 | 5 | 95* | 0 | -2
O=C(COc1ccccc1)Nc1cccc(-c2nn[nH]n2)c1 | 1 | 5 | 1 | -6 | 1 | 1
CCN(CC(=O)NC1CCS(=O)(=O)C1)c1nc(-c2ccccc2)nc2ccccc12 (stereo not drawn) | 2 | -4 | 7 | 0 | 1 | 6
CC(C)NC(=O)CN1CCN(C(=O)c2ccc3oc(CCCc4ccccc4)nc3c2)CC1 | 3 | 23* | -4 | -4 | 1 | 5
CCCC(C(=O)Nc1ccc(S(=O)(=O)N2CCOCC2)cc1)c1ccccc1 (stereo not drawn) | 22 | -5 | 1 | 4 | 19* | 16
CCc1ccc(-n2nnnc2SCC(=O)Nc2ccc(NC(C)=O)cc2)cc1 | 1 | -8 | -5 | 5 | 0 | 9
O=C(COC(=O)c1cc(S(=O)(=O)N2CCCC2)ccc1O)Nc1ccc(SC(F)F)cc1 | 23 | 2 | 12 | 0 | 15* | 14
Cc1ccc(Cl)cc1N1CCN(S(=O)(=O)N2CCCCC2)CC1 | -1 | -1 | 14 | 0 | -1 | -14
Cn1ccnc1SCC(=O)Nc1ccccc1 | 1 | -4 | -1 | 8 | 0 | 3
Cc1c(Br)c([N+](=O)[O-])nn1CC(=O)N1CCc2ccccc2C1 | 0 | -5 | 10 | -6 | 0 | 5
Clc1ccc2c(c1)C(N1CCNCC1)Cc1ccccc1S2 (stereo not drawn) | 11 | -15 | -1 | 82* | 2 | 12
C=CCc1cccc(/C=N/n2cnnc2)c1O | 1 | 41* | 2 | 13 | 1 | -2
Cc1noc(C)c1S(=O)(=O)Nc1ccc(C(=O)N2CCN(c3cccc(Cl)c3)CC2)cc1 | 35* | -6 | 1 | 6 | 17* | -10
COc1cc(C(=O)OCC(=O)N2CCCCCC2)c([N+](=O)[O-])cc1OC | 8 | -3 | -10 | 0 | 4 | -13
COc1cccc(/C=C/C(=O)OCCN2C(=O)c3ccccc3C2=O)c1 | 14 | -7 | -11 | -17 | 6 | 6
Cc1ccc(NS(=O)(=O)c2ccc(C(=O)NCC(c3ccco3)N3CCCCC3)cc2)cc1 (stereo not drawn) | 14 | -9 | 5 | -2 | 18* | 13
SMILES | CHRM4 agonist | M4 PAM | CHO-K1 Ca antag | CHRM4 antagonist | M1 ag parental | CHO-K1 Ca PAM
O=S(=O)(Nc1cccc2cccnc12)c1ccccc1 | 2 | -9 | 5 | 42* | 2 | 5
COc1ccc(S(=O)(=O)N(C)C[C@@H]2OCc3cnnn3CCCC(=O)N([C@@H](C)CO)C[C@@H]2C)cc1 | 1 | 19* | -6 | -17 | 1 | 19
Cc1[nH]nc(-c2ccc(OCc3cnn(-c4ccccc4)c3)cc2O)c1Oc1ccccc1F | 2 | 24* | -5 | -1 | 0 | 9
Cc1ccc(NS(=O)(=O)c2ccc(C(=O)NCc3ccncc3)cc2)cc1 | 8 | -5 | 5 | 8 | 15* | 6
O=C(Nc1ccc(F)c(Cl)c1)c1ccccc1NC(=O)C1CCCCC1C(=O)O (stereo not drawn) | 2 | 1 | 26* | 5 | 0 | -7
c1ccc(CSC2=NCCCN2)cc1 | 1 | -3 | -6 | 3 | 1 | 18
Cc1ccc(C(=O)N2CCN(c3ccccc3)CC2)cc1NC(=O)c1ccco1 | 8 | 2 | -1 | -6 | 3 | -5
COc1ccc(/C=C/C(=O)c2ccccc2)cc1COc1ccccc1F | 1 | -5 | 3 | 6 | 0 | -7
COc1ccc(C2/C=C\CN(C(=O)C3CC3)CC(=O)N2Cc2ccc(F)cc2)cc1 (stereo not drawn) | 2 | -5 | 25* | 3 | -1 | -21
C=CCNc1sc(C(=O)c2ccccc2)c(N)c1-c1nc2ccccc2s1 | -3 | 29* | 8 | -3 | 0 | -1
Cc1nn(C)c(C)c1CN(C)S(=O)(=O)c1ccc2ccccc2c1 | 12 | -7 | 25* | 20 | 11 | 7
Cc1c(C(=O)NCc2ccc3c(c2)OCO3)oc2ccc(S(=O)(=O)N3CCCC3)cc12 | 15 | -8 | 3 | 7 | 5 | 10
CN(C)c1ccc(CN(C(=O)COc2ccccc2)C2CCS(=O)(=O)C2)cc1 (stereo not drawn) | 0 | -4 | 27* | 5 | 0 | 8
CCOc1ccc(S(=O)(=O)N2CCN(C(=O)c3cc(C4CC4)nn3-c3ccccc3)CC2)cc1 | 7 | -14 | 66* | -3 | 0 | 9
NNC(=O)c1nc(-c2ccccc2)n2c1CCCCC2 | 1 | -1 | 6 | -1 | 0 | -10
CCOCCCN(C(=O)CNC(=O)c1ccco1)C(C(=O)NC1CCCC1)c1ccccc1C (stereo not drawn) | 1 | 11 | 44* | 1 | 2 | 5
Cc1ccccc1C(=O)OC1CCN(C)CC1 | 0 | -8 | -3 | 9 | 3 | 12
O=C(NC1CC1)C1CCCN(C(=O)Nc2ccc(F)cc2)C1 (stereo not drawn) | 0 | 8 | -6 | -6 | 2 | 25
COCCn1c(SCC(=O)Nc2ccc(NC(=O)c3ccco3)c(OC)c2)nc2ccccc2c1=O | 1 | 20* | -9 | -15 | 0 | 18
O=C(c1ccccc1)c1cc(Cl)ccc1N1C(=O)C=CC1=O | 5 | -17 | 1 | 35* | 5 | 7
C[C@H](CO)N1C[C@H](C)[C@@H](CN(C)S(=O)(=O)c2ccc(F)cc2)OCc2cn(nn2)CCCC1=O | 0 | -1 | -10 | 0 | -1 | 5
CCN1/C(=C/C=C/c2oc3ccc(-c4ccccc4)cc3[n+]2CC)Oc2ccc(-c3ccccc3)cc21 | + | -3 | 102* | 99* | 857* | -23
